Measured values: the supplement of paper PMC3898565
± gives the uncertainty stated by the source.
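Further: viable cell number estimated from Alamar Blue fluorescence read at 560/90, part of a single-dose primary screen of an FDA-approved drug library.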

The compounds below were run on U87 (assay: cell viability relative to vehicle control; higher = less growth inhibition (less active)). Settings: 10 µM; 72 h.
For `C=C1/C(=C\C=C2/CCC[C@]3(C)[C@@H]([C@H](C)CCCC(C)(C)O)CC[C@@H]23)C[C@@H](O)C[C@@H]1O`, the cell viability was 105 ± 2.2%. For `CN(C)CCOC(C)(c1ccccc1)c1ccccn1` (centres undefined) [doxylamine succinate], the cell viability was 96.6 ± 1.2%. In the case of `O=c1c(-c2ccccc2)c1-c1ccccc1` [diphenylcyclopropenone], the cell viability is reported as 77.4 ± 6.9%. Work on `CS(=O)(=O)c1ccc(-c2cc(Br)sc2-c2ccc(F)cc2)cc1` yielded a cell viability of 107.7 ± 0.82%. `Nc1nc(Cl)nc2c1ncn2[C@H]1C[C@H](O)[C@@H](CO)O1` was tested, and the cell viability was 35.4 ± 1.4%. `COc1cc2nc(N3CCN(C(=O)C4CCCO4)CC3)nc(N)c2cc1OC` (centres undefined) [Terazosin] was tested, and the cell viability was 100.6 ± 0.86%. `O=C(NCCO[N+](=O)[O-])c1cccnc1` [Nicorandil] was tested, and the cell viability was 101 ± 2.2%. `O=c1cnn([C@@H]2O[C@H](CO)[C@@H](O)[C@H]2O)c(=O)[nH]1` was tested, and the cell viability was 94.8 ± 1.9%. For `C[C@H]1[C@H](OC(=O)CCC(=O)O)O[C@@H]2O[C@@]3(C)CC[C@H]4[C@H](C)CC[C@@H]1[C@@]24OO3`, the cell viability was 98.9 ± 1.1%. `CCCc1nc2c(C)cc(-c3nc4ccccc4n3C)cc2n1Cc1ccc(-c2ccccc2C(=O)O)cc1` was tested, and the cell viability was 98.3 ± 2.2%. For `C=CC1=C(C(=O)O)N2C(=O)[C@@H](NC(=O)/C(=N\OCC(=O)O)c3csc(N)n3)[C@H]2SC1`, the cell viability was 103.9 ± 0.8%. Compound `Cc1nccn1CC1CCc2c(c3ccccc3n2C)C1=O` (centres undefined) [Ondansetron] has a cell viability of 99.8 ± 1.5%. With `CCOC(=O)C1=C(C)NC(C)=C(C(=O)OC)C1c1cccc([N+](=O)[O-])c1` (centres undefined) the cell viability was 98.9 ± 2.8%. `Nc1nc(O)c2ncn(CCC(CO)CO)c2n1` gave a cell viability of 103 ± 2.2%. `O=c1[nH]cnc2c1ncn2[C@H]1CC[C@@H](CO)O1` was tested, and the cell viability was 105 ± 2.5%. In the case of `CCc1nn(CCCN2CCN(c3cccc(Cl)c3)CC2)c(=O)n1CCOc1ccccc1` [Nefazodone], the cell viability is reported as 100.5 ± 0.27%. In the case of `Cc1ccnc2c1NC(=O)c1cccnc1N2C1CC1` [Viramune], the cell viability is reported as 107 ± 3.4%. `CC(=O)CCCCn1c(=O)c2c(ncn2C)n(C)c1=O` [Pentoxifylline] was tested, and the cell viability was 101.9 ± 0.75%. Compound `O=c1n(CCCN2CCN(c3cccc(Cl)c3)CC2)nc2ccccn12` has a cell viability of 101 ± 1.3%. `COCCCOc1ccnc(C[S+]([O-])c2nc3ccccc3[nH]2)c1C` (centres undefined) showed a cell viability of 108.6 ± 0.87%. With `OCCOCCN1CCN(C2=Nc3ccccc3Sc3ccccc32)CC1` the cell viability was 99.6 ± 2.8%. For `Fc1ccc([C@@H]2CCNC[C@H]2COc2ccc3c(c2)OCO3)cc1` [Paroxetine], the cell viability was 101 ± 1.2%. Compound `CN1CCN(C2=Nc3ccccc3Oc3ccc(Cl)cc32)CC1` [Loxapine] has a cell viability of 102 ± 1.6%. `CC(C)NCC(O)COc1ccc(COCCOC(C)C)cc1` (centres undefined) showed a cell viability of 104 ± 2.4%. Compound `Cc1c(O)c(=O)ccn1C` has a cell viability of 102 ± 5.2%. `CCOC(=O)OC(C)OC1=C(C(=O)Nc2ccccn2)N(C)S(=O)(=O)c2ccccc21` (centres undefined) showed a cell viability of 107 ± 1.1%. `CN(C)CCOc1ccc(/C(=C(/CCCl)c2ccccc2)c2ccccc2)cc1` was tested, and the cell viability was 106 ± 1.8%. For `COc1cc(/C=C/c2ccc(O)cc2)cc(OC)c1`, the cell viability was 100.4 ± 0.43%. Compound `CC(C)OC(=O)CCC/C=C\C[C@@H]1[C@@H](CC[C@@H](O)CCc2ccccc2)[C@H](O)C[C@@H]1O` has a cell viability of 106 ± 4.2%. `c1cnc(N2CCN(Cc3ccc4c(c3)OCO4)CC2)nc1` [Piribedil] was tested, and the cell viability was 108.4 ± 0.77%. Compound `OC[C@H]1O[C@@H](n2cnc3c(N[C@H]4CCC[C@@H]4O)ncnc32)[C@@H](O)C1O` (stereo partly drawn) [Adenosine, N-(2-hydroxycyclopentyl)-, (1S-trans)- [CAS]] has a cell viability of 110.8 ± 0.42%. `CCCCc1oc2ccccc2c1C(=O)c1cc(I)c(OCCN(CC)CC)c(I)c1` [Amiodarone] was tested, and the cell viability was 105 ± 1.1%. Compound `COC(=O)C[C@](O)(CCCC(C)(C)O)C(=O)O[C@@H]1C(OC)=C[C@]23CCCN2CCc2cc4c(cc2[C@H]13)OCO4` has a cell viability of 10.3 ± 0.73%. `C=C1/C(=C\C=C2/CCC[C@]3(C)[C@@H]([C@H](C)/C=C/[C@@H](O)C4CC4)CC[C@@H]23)C[C@@H](O)C[C@@H]1O` gave a cell viability of 100 ± 1.4%. Compound `Cc1sc(N)c(C(=O)c2cccc(C(F)(F)F)c2)c1C` has a cell viability of 109 ± 1.8%. For `CN1CCN(CCCN2c3ccccc3Sc3ccc(Cl)cc32)CC1`, the cell viability was 95.9 ± 7%. Compound `CCN1CCN(c2cc3c(cc2F)c(=O)c(C(=O)O)cn3C2CC2)CC1` has a cell viability of 109 ± 1.3%. With `CC(Oc1c(Cl)cccc1Cl)C1=NCCN1` (centres undefined) the cell viability was 113 ± 11%. Compound `Cc1cccc(C)c1NC(=O)C1CCCCN1C` (centres undefined) has a cell viability of 106 ± 0.63%.
